Where a name gives a salt, the structure may show the parent alone.
Test system: Klebsiella aerogenes DSM 30053
Assay: fold change of Putrescine concentration vs plate DMSO controls (fold change (ratio)); higher = more amine produced, active = hit call of the paper (significant change in both replicates, either direction)
Conditions: incubation time: 27 h, anaerobic, 37 °C;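 for the amine columns active = adjusted P below 0.05 in both replicates with a change the same way and a mean fold change under 0.8 or over 1.25; inactive = the rest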
Outline: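 Amine values are fold changes relative to DMSO-only wells on the same plate. They derive from 27 h, 37 °C anaerobic mGAM cultures of four gut bacterial strains in 80 µL wells, dosed at 20 µM final, or 50 µM final for sweeteners. Extraction of the whole culture, LC–triple-quadrupole MS in dynamic MRM mode, external calibration curves and within-batch drift correction were used, with 2 biological replicates averaged.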

SMILES	fold change of Putrescine concentration
CC(=O)S[C@@H]1CC2=CC(=O)CC[C@]2(C)[C@H]2CC[C@@]3(C)[C@@H](CC[C@@]34CCC(=O)O4)[C@H]12 [Spironolactone] (20 µM)	1.01 (inactive)
COC(=O)C1=C(C)NC(C)=C(C(=O)OCCN2CCN(C(c3ccccc3)c3ccccc3)CC2)C1c1cccc([N+](=O)[O-])c1 (configuration not stated) [Manidipine Dihydrochloride] (20 µM)	1 (inactive)
CC(=O)NS(=O)(=O)c1ccc(NC(=O)c2ccccc2C(=O)O)cc1 [Phthalylsulfacetamide] (20 µM)	1.01 (inactive)
CN(C/C=C/C#CC(C)(C)C)Cc1cccc2ccccc12 [Terbinafine] (20 µM)	1.01 (inactive)
Nc1nc2[nH]cnc2c(=S)[nH]1 [Tioguanine] (20 µM)	0.987 (inactive)
CC(=O)OCC(=O)[C@@]12N=C(C)O[C@@H]1C[C@H]1[C@@H]3CCC4=CC(=O)C=C[C@]4(C)[C@H]3[C@@H](O)C[C@@]12C [Deflazacort] (20 µM)	1 (inactive)
CCCCOCCOCCOCc1cc2c(cc1CCC)OCO2 [Piperonyl butoxide] (20 µM)	0.999 (inactive)
O=C(Cn1ccnc1[N+](=O)[O-])NCCO [Etanidazole] (20 µM)	1.03 (inactive)
CCN(CC)CCNC(=O)c1cc(Cl)c(N)cc1OC [Metoclopramide monohydrochloride] (20 µM)	1.03 (inactive)
CCN(CC)CCNC(C(=O)OCCC(C)C)c1ccccc1 (configuration not stated) [Camylofine chlorhydrate] (20 µM)	1 (inactive)
Cc1cc(C)nc(NS(=O)(=O)c2ccc(N)cc2)n1 [Sulfamethazine sodium salt] (20 µM)	1.03 (inactive)
C/C(O)=C(\C#N)C(=O)Nc1ccc(C(F)(F)F)cc1 [Teriflunomide] (20 µM)	1.02 (inactive)
NC[C@@H]1O[C@@H](O[C@H]2[C@H](O)[C@@H](O[C@H]3O[C@H](CO)[C@@H](O)[C@H](N)[C@H]3O)[C@H](N)C[C@@H]2N)[C@@H](O)[C@H](O)[C@H]1O [Kanamycin A sulfate] (20 µM)	0.977 (inactive)
CN[C@@H]1[C@H](O)[C@H](NC)[C@H]2O[C@@]3(O)C(=O)C[C@@H](C)O[C@H]3O[C@@H]2[C@H]1O [Spectinomycin dihydrochloride] (20 µM)	1.08 (inactive)
CCOC(=O)c1ccc(C#Cc2ccc3c(c2)C(C)(C)CCS3)nc1 [Tazarotene] (20 µM)	0.977 (inactive)
CCCOc1ccc2[nH]c(NC(=O)OC)nc2c1 [Oxibendazol] (20 µM)	1.02 (inactive)
CCN(CCCc1ccccc1)CCCc1ccccc1 [Alverine citrate salt] (20 µM)	1.02 (inactive)
CO[C@@H]1[C@@H](OC(N)=O)[C@@H](O)[C@H](Oc2ccc3c(O)c(NC(=O)c4ccc(O)c(CC=C(C)C)c4)c(=O)oc3c2C)OC1(C)C [Novobiocin sodium salt] (20 µM)	0.986 (inactive)
CCOC(N)=O [Urethane] (20 µM)	1.05 (inactive)
CCN1CCN(C(=O)N[C@@H](C(=O)N[C@@H]2C(=O)N3[C@@H]2SC(C)(C)[C@@H]3C(=O)O)c2ccccc2)C(=O)C1=O [Piperacillin sodium salt] (20 µM)	1.06 (inactive)
CC1CCc2cc(F)cc3c(=O)c(C(=O)O)cn1c23 (configuration not stated) [Flumequine] (20 µM)	1.13 (inactive)
CO/N=C1\CN(c2nc3c(cc2F)c(=O)c(C(=O)O)cn3C2CC2)CC1CN (configuration not stated) [Gemifloxacin mesylate] (20 µM)	0.66 (inactive)
C=CCOc1ccc(CC(=O)O)cc1Cl [Alclofenac] (20 µM)	0.974 (inactive)
C[C@]12CC[C@H]3[C@@H](CCC4=CC(=O)CC[C@@]43C)[C@@H]1CC[C@@H]2C(=O)CO [Deoxycorticosterone] (20 µM)	0.962 (inactive)
CCCC(CCC)C(=O)O[C@H]1C[C@H]2CC[C@@H](C1)[N+]2(C)C [Anisotropine Methylbromide] (20 µM)	0.962 (inactive)
Cc1cn(-c2cc(NC(=O)c3ccc(C)c(Nc4nccc(-c5cccnc5)n4)c3)cc(C(F)(F)F)c2)cn1 [Nilotinib] (20 µM)	1.01 (inactive)
OCCN1CCN(CC/C=C2/c3ccccc3Sc3ccc(C(F)(F)F)cc32)CC1 [Flupentixol dihydrochloride cis-(Z)] (20 µM)	0.933 (inactive)
